# Screening data: PubChem BioAssay, Johns Hopkins Ion Channel Center
# Sampled rows, rich in hits. Any-hit rate of the full collection: about 1.6%.
# KCNQ2 inh – KCNQ2 (rat) channel inhibition; CHO-K1 KCNQ2, FluxOR thallium flux, 20 min; stronger effect = lower value; B-score at 10 µM; 310,000 tested, 1.1% active; O88943;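 active = fluorescence ratio B-score at most minus 3 library SDs, with starting brightness B-score within 2 library SDs, cut at about -5.5 in these data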
# KCNQ2 enhance – enhances the rat KCNQ2 potassium channel | B-score at 10 µM | 310,000 tested, 0.54% active | CHO-K1 KCNQ2, FluxOR thallium flux fluorescence; stronger effect = higher value | O88943;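 active = fluorescence ratio B-score at least 3 SD of library B-scores, with initial fluorescence B-score within 3 of them, cut at about 5.3 in these data; same plate scores as AID 2156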;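 also: B-score of peak minus minimum over baseline fluorescence ratio after K+ and Tl+ stimulus; positive B-score means potentiation of KCNQ2 with more thallium influx and brighter signal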
# Starred values were filed as active, the others as inactive; i = inactive; / = no result shown.
SMILES,KCNQ2 inh,KCNQ2 enhance
Cc1cccc(/C=C2\Sc3ccc(C(=O)N4CCC(C)CC4)cc3N(C)C2=O)c1,-6.5*,-6.5
NCC1CC2c3ccccc3C1c1ccccc12 (stereo not drawn),i,/
COc1ccc(C2CC(c3ccccc3)=NN2C(=O)CCCC(=O)O)cc1 (stereo not drawn),i,0.09
CN(CC(=O)NCCCc1ccccc1)S(=O)(=O)c1ccc(Br)cc1,i,0.1
CC(C)C(=O)N1CCN(c2ccccc2NC(=O)c2cccc3ccccc23)CC1,-7.3*,-7.3
O=S(=O)(c1ccc(Oc2ccc(Cl)cc2)c(S(=O)(=O)N2CCCCC2)c1)N1CCCCC1,-7.2*,-7.2
COc1ccc(C(=O)NCCC2=CCCCC2)cc1OC1CCN(C(C)C)CC1,i,2.2
Cc1cc(C)c2sc(N(CCN(C)C)C(=O)c3ccc4ccccc4c3)nc2c1,-5.9*,-5.9
O=C(COc1ccc([N+](=O)[O-])cc1)N(Cc1ccccc1)Cc1ccccc1,-5.8*,-5.8
Cc1ccc(-c2ccc(C(=O)NCc3ccccc3)o2)c2ccccc12,i,/
COc1ccc(N(C)C(=O)C2CCN(S(=O)(=O)c3cccc4nonc34)CC2)cc1,i,0.54
COc1ccc(CCNC(=S)NC2CCN(Cc3ccccc3)CC2)cc1,i,0.76
C=C(C)CNC(=S)N/N=C/C1=CCC2CC1C2(C)C (stereo not drawn),i,1.4
Cc1nc2sccn2c(=O)c1S(=O)(=O)NCC1CCN(Cc2ccccc2Cl)CC1,i,1.3
CCCN(CCC)c1nc(C#N)nc(N(CCC)CCC)n1,-7.9*,-7.9
Cc1ccsc1C(=O)N1CCCC(N2CCN(c3cccc(Cl)c3)CC2)C1 (stereo not drawn),-7.1*,-7.1
CC(NC(=O)C1CCN(c2nnc(N3CCCC3=O)s2)CC1)c1ccccc1 (stereo not drawn),i,1.9
Cc1ccc(NC(=O)c2cc(S(=O)(=O)N3CCOCC3)cn2C)cc1F,i,0.06
O=C(CSc1nc(=O)[nH]c2c1CCCC2)Nc1cc(C(F)(F)F)cc(C(F)(F)F)c1,i,0.29
COc1ccc(-c2c[n+](CC(=O)c3ccccc3)c3n2CCCCC3)cc1,i,/
COc1cccc(C(=O)NN/C(C)=C/C(=O)C(F)(F)C(F)(F)C(F)(F)F)c1,i,8.5*
COc1ccc(C(=O)Nn2c(SCc3ccc([N+](=O)[O-])cc3)nc3ccccc3c2=O)cc1,-6.2*,-6.2
CC(C)Cn1c(=O)c2c(nc3n2CC(C)CN3Cc2ccccc2)n(C)c1=O (stereo not drawn),i,/
O=C(CN(Cc1ccco1)C(=O)Cn1nnc(-c2ccc(F)cc2)n1)NC1CCCC1,i,0.08
Cc1cc(=O)[nH]c2ccc(Cl)cc12,i,0.91
SMILES,KCNQ2 inh,KCNQ2 enhance
CC(C)c1nc(SCC(=O)Nc2nccs2)c2ccccc2n1,i,0.11
NC(=O)C1CCN(C(=O)COc2ccc3ccccc3c2Br)CC1,i,/
Cc1ccc(CNC(=O)Nc2ccccc2)n1C,i,0.73
CCCCCCN1CC(=O)N2Cc3[nH]c4ccccc4c3C[C@H]2C1=O,-6.9*,-6.9
CC1CCN(c2nc3ccccc3nc2C(C#N)C(=O)OC2CCCCC2)CC1 (stereo not drawn),i,/
CCOCCCn1c(C)nc2c(c1=O)c1nc3ccccc3nc1n2-c1ccc(C)cc1,i,/
COc1ccc(OC)c(CCNC(=O)c2ccc3c(c2)N(Cc2ccc(F)cc2)CCS3)c1,i,/
Cc1c(C(=O)N(Cc2nccn2C)C(C)C)oc2c(F)cccc12,i,0.43
O=C(COc1ccc(C(=O)NCCN2CCOCC2)cc1)Nc1cccc(C(F)(F)F)c1,-5.7*,-5.7
Cc1ccc(S(=O)(=O)N2CCN(CC(=O)NC3CCCc4ccccc43)CC2)cc1C (stereo not drawn),-7*,-7
COc1ccc(CCNC(=O)c2cc(C(=O)c3cc(Cl)ccc3O)cn(CCc3ccc(OC)cc3)c2=O)cc1,i,/
Cc1ccc(NC(=O)NCC2CCN(Cc3cccc(Cl)c3)CC2)c(Cl)c1,i,6.5*
Cc1ccc(N(C)S(=O)(=O)c2ccc(-c3cc(C)no3)s2)cc1,-6.5*,-6.5
O=C(Nc1cccnc1)c1ccc(-c2cc(Cl)ccc2Cl)o1,i,0.02
CCN1C(=NCCc2ccccn2)N[C@@H](c2cccc(F)c2)C(C(=O)OC)=C1C,i,0.23
CCOC(=O)C1=NN(C(=O)c2ccco2)C2(CC2)C1,i,0.13
CCOC(=O)c1c(O)cc(C)cc1Nc1ccccc1,i,/
Cc1ccc(S(=O)(=O)N2CCN(c3nc4ccccc4nc3-n3nc(C)cc3C)CC2)cc1,-6*,-6
O=c1c2cc(F)ccc2[nH]c(=S)n1Cc1ccc(F)cc1,i,/
COc1ccc(OC)c(C2CC(c3c(-c4ccccc4)c4cc(Cl)ccc4[nH]c3=O)=NN2S(C)(=O)=O)c1 (stereo not drawn),-7*,-7
